Active and inactive are the calls of the source.

Assay [1] in a line: small molecules captured by biotinylated probe aFSTL3 – biochemical, small-molecule microarray, fluorescence 635/667, stem cell growth factor project, primary screen (AID 1064).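 Further: measures binding of the biotinylated anti-FSTL3 antibody to printed compounds.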 The following applies: higher = more signal.
Assay [2] can be described thus: binders from COS7 lysate, DM2A8 probe, primary screen, torsin A project, cell lysate, small-molecule microarray, fluorescence 635/667 (AID 1065). The following applies: higher = more signal, COS7 lysate expressing mutant human TOR1A.
Assay [3] is described as follows: small molecules captured by biotinylated probe aFGF2 – biochemical, small-molecule microarray, fluorescence 635/667, stem cell growth factor project, primary screen (AID 1067).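 Further: measures binding of biotinylated aFGF2 protein to printed compounds on slides; z-score merges feature fluorescence and signal-to-noise across triplicate slides.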 The following applies: higher = more signal.
A short description of assay [4]: small molecules captured by biotinylated probe aFGF10 – biochemical, small-molecule microarray, fluorescence 635/667, stem cell growth factor project, primary screen (AID 1071).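 Further: score merges 667 nm spot intensity and signal to noise from triplicate slides.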 The conditions noted are these: higher = more signal.
The target of assay [5] is Neurogenic locus notch homolog protein 2 (Homo sapiens) (UniProt Q04721). Kind of assay: small molecules binding Notch2 protein – biochemical, small-molecule microarray, 635 nm fluorescence, stem cell growth factors, primary screen (AID 1073). The following applies: higher = more signal.
Assay [6] has as its target Pro-neuregulin-1, membrane-bound isoform (Homo sapiens) (UniProt Q02297). Kind of assay: small molecules binding neuregulin-1 protein – biochemical, small-molecule microarray, fluorescence 635/667, psychiatric disease protein project, primary screen (AID 1075).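 Further: score combines 667 nm spot fluorescence with signal to noise.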 The following applies: NRG1 binding, 635 nm fluorescence, higher = more signal.
In assay [7] the test system is Neuregulin-1 EGF-like domain. The assay is described as follows: small molecules binding NRG1 EGF domain – biochemical, small-molecule microarray, 635 nm fluorescence, primary screen (AID 1081).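 Further: binding of the protein to compounds printed on small-molecule microarray slides.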 The following applies: higher = more signal.
A short description of assay [8]: FRG1 expression reporter modulators in myotubes – cell-based, C2C12 myotubes, firefly/Renilla luciferase, luminescence, FRG1 inhibition for FSHD, primary screen (AID 1084). The conditions noted are these: FRG1 promoter luciferase, higher = more signal, called active from +8 up or from −8 down.
Assay [9] can be described thus: small molecules captured by biotinylated probe aFST – biochemical, small-molecule microarray, fluorescence 635/667, stem cell growth factor project, primary screen (AID 1086).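 Further: score merges 667 nm fluorescence with signal-to-noise of each printed compound spot.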 The following applies: higher = more signal.
A short description of assay [10]: binders of probe aHhip on microarray, primary screen, stem cell growth factor project, biochemical, small-molecule microarray, fluorescence 635/667 (AID 1087).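 Further: score merges spot fluorescence at 667nm with spot signal to noise ratio.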 The following applies: higher = more signal.
Assay [11] deals with PRMT1 (protein arginine N-methyltransferase 1). The assay is described as follows: small molecules binding arginine methyltransferase PRMT1 – biochemical, small-molecule microarray, 635 nm fluorescence, primary screen (AID 1088).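 Further: binding of Prmt1 protein to compounds spotted on small-molecule microarray slides.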 The conditions noted are these: higher = more signal.
Assay [12] is described as follows: growth effects on S. cerevisiae YJM789 – YJM789 clinical isolate, OD600, 24 h, basal, primary screen (AID 1089).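 Further: growth of clinical yeast isolate S. cerevisiae YJM 789 seeded 1000 cells per well; test concentration not given here.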 The following applies: higher = more signal, called active from +8 up or from −8 down.
Assay [13] in a line: S. pombe growth modifiers, basal conditions – strain 972, OD600, 24 h, no modulator, primary screen (AID 1090).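 Further: basal condition with compound alone and no growth modifier present; test concentration not given here.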 The following applies: S. pombe 972 growth, higher = more signal, called active from +8 up or from −8 down.
Assay [14] can be described thus: budding yeast growth modifiers under rapamycin – strain BY4716, OD600, 96 h, primary screen (AID 1091). Further: test concentration not given here. The conditions noted are these: S. cerevisiae BY4716 + rapamycin, higher = more signal, called active from +8 up or from −8 down.
Assay [15] has as its target Torsin-1A-interacting protein 2 (Homo sapiens) (UniProt Q8NFQ8). Kind of assay: small molecules binding lysate-expressed LULL1 – cell lysate, human LULL1 lysate, 635/667 nm fluorescence, primary screen (AID 1092).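 Further: probe is lysate of COS7 cells overexpressing human LULL1; score merges per-feature 667 nm fluorescence with signal-to-noise.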 The following applies: small-molecule microarray, hLULL1 lysate binding, 635 nm fluorescence; higher = more signal.
Assay [16] in a line: optical density change of DRC41 E. coli – strain DRC41, OD650, 24 h, E. coli filamentation project, primary screen (AID 1093).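 Further: MC1000 strain lacking acrAB efflux and sulA so SOS filamentation is blocked; test concentration not given here.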 The following applies: E. coli DRC41 growth, higher = more signal, called active from +8 up or from −8 down.
The nature of assay [17]: probe aLefty2 binding to arrayed compounds – biochemical, biotinylated probe, 635/667 nm fluorescence, primary screen (AID 1094).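 Further: score merges spot fluorescence near 667 nm with spot signal-to-noise ratio.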 The conditions noted are these: small-molecule microarray, higher = more signal.
Assay [18] concerns Noggin (protein binding on small-molecule microarray). Kind of assay: small molecules binding Noggin protein – biochemical, 635/667 nm fluorescence, primary screen (AID 1095).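 Further: score merges 667 nm feature fluorescence with signal to noise over triplicate slides.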 The conditions noted are these: 635 nm fluorescence, higher = more signal.
Assay [19] has as its target Neurogenic locus notch homolog protein 3 (Homo sapiens) (UniProt Q9UM47). The assay is described as follows: small molecules binding NOTCH3 protein – biochemical, 635/667 nm fluorescence, primary screen (AID 1096). The following applies: small-molecule microarray, 635 nm fluorescence, higher = more signal.
Assay [20] in a line: probe aEGFR binding to arrayed compounds – biochemical, biotinylated probe, 635/667 nm fluorescence, primary screen (AID 1097).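 Further: probe is a biotinylated anti-EGFR antibody binding compounds printed on slides; score combines fluorescence near 667 nm and signal to noise of each spot.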 The conditions noted are these: small-molecule microarray, higher = more signal.

Sequence of Torsin-1A-interacting protein 2 (Homo sapiens) (Q8NFQ8 whole entry, looked up): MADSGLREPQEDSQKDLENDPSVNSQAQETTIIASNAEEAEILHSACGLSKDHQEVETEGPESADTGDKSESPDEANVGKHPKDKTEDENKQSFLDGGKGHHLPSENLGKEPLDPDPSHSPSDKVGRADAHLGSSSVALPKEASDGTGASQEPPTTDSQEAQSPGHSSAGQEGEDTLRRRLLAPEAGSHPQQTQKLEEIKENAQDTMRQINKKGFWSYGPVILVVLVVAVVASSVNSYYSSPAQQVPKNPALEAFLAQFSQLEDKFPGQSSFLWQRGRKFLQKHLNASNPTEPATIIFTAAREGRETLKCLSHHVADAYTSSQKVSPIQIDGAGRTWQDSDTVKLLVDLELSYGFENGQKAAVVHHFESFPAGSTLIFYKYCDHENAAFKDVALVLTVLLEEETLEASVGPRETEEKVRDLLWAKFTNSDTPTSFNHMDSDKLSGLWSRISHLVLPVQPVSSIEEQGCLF
Sequence of Neurogenic locus notch homolog protein 3 (Homo sapiens) (Q9UM47 whole entry, looked up): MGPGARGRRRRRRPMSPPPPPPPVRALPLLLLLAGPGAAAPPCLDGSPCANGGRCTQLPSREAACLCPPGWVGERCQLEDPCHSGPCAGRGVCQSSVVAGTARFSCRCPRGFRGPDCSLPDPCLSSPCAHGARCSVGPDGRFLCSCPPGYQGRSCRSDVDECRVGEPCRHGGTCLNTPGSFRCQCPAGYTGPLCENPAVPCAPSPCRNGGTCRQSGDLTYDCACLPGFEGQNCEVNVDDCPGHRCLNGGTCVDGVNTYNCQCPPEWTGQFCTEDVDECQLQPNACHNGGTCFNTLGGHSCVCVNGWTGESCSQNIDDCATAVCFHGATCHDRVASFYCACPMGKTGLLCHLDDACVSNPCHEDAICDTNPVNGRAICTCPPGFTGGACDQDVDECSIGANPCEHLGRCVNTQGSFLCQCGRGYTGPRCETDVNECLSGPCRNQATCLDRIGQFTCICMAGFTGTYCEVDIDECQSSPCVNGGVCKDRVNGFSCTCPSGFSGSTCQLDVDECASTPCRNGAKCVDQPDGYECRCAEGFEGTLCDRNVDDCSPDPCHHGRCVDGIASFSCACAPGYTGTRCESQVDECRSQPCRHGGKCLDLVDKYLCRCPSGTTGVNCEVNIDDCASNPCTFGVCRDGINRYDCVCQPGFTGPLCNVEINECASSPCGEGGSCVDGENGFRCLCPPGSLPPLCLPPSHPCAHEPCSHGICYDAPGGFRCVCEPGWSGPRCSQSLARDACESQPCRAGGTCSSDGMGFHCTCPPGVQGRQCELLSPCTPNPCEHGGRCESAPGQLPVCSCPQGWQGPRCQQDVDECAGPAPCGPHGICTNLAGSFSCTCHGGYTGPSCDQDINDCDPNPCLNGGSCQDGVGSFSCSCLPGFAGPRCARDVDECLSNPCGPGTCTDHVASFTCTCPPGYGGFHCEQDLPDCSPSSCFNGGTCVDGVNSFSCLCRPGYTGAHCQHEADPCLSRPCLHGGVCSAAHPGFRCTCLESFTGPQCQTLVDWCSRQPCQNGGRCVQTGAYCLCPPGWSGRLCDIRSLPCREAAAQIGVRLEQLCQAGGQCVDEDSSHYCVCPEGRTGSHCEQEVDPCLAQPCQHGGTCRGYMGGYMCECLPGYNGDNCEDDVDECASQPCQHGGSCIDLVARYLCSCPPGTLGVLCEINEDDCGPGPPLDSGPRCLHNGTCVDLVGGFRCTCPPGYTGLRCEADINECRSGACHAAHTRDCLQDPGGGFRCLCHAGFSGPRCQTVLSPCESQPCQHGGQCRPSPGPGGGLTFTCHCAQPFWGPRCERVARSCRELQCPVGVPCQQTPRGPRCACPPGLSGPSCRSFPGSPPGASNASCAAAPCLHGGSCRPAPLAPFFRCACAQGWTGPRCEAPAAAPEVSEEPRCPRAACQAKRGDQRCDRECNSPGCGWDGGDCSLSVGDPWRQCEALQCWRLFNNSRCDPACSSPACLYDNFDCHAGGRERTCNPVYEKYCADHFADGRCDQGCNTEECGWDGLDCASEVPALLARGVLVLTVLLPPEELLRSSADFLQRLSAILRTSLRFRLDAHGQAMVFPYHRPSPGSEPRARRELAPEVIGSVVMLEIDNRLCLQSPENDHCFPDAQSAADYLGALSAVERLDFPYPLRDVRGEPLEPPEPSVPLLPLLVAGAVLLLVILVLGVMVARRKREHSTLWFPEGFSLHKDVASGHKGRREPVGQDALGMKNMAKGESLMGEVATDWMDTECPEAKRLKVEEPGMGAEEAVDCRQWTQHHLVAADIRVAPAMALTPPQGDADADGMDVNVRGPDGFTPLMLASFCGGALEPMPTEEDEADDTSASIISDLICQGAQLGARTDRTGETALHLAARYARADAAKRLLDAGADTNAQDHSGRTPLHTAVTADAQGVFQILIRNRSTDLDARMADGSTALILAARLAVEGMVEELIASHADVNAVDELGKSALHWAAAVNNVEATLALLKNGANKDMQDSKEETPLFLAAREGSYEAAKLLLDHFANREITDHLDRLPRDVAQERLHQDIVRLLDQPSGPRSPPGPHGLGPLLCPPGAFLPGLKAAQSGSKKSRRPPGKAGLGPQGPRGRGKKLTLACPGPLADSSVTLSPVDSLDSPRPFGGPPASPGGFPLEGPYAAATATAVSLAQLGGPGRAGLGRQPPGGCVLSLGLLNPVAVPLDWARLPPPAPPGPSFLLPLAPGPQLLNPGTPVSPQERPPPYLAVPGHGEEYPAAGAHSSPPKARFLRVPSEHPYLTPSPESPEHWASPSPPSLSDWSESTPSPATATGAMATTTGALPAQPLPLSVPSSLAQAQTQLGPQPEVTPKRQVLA
Sequence of Pro-neuregulin-1, membrane-bound isoform (Homo sapiens) (Q02297 whole entry, looked up, the tested form may be a part, canonical isoform): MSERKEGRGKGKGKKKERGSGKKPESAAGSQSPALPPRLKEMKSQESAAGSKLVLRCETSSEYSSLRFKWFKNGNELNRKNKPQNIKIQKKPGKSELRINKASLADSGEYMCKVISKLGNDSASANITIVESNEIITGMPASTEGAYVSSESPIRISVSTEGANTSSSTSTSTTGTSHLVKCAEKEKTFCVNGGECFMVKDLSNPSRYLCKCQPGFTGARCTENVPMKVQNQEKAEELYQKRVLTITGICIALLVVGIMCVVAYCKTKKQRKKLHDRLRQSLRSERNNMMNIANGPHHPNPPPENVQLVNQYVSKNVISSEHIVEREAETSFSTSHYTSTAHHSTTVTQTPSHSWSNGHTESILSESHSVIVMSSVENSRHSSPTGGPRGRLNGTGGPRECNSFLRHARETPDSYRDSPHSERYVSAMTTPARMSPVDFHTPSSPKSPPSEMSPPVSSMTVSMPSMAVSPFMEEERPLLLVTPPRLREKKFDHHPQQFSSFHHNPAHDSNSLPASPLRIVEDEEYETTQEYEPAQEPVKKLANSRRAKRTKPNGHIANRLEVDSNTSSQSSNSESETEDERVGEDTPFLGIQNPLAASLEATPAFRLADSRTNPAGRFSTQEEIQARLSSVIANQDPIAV

For the molecule `C=C(CCCC)C(=O)CC[C@H](OC(=O)c1ccccc1-c1ccccc1C(=O)O)c1ccc(OCCO)cc1`, the composite z-score in assay [1] was -0.441; in assay [2], 1.06; in assay [3], -0.0876; in assay [4], 0.315; in assay [5] it was -0.181; in assay [6], 1.13. The composite z-score in assay [7] was 1.19; in assay [9], 0.393; in assay [10], -0.236; in assay [11] it was 0.636; in assay [15], 1.65; in assay [17], -0.0563. In addition, the values for the composite z-score in [18], in assay [19] and in assay [20] were 1.43, 0.171 and -0.0197, respectively. For the same molecule, the z-score in [8] is -0.62 (inactive); in assay [12], -0.338 (inactive); in [13], -1.48 (inactive); in [14], -1.88 (inactive); in assay [16] it was 0.836 (inactive).

Take `COc1ccc(C#Cc2ccc3c(c2)[C@]2(C(=O)N3)[C@H](C(=O)O)[C@H]3C(=O)O[C@H](c4ccccc4)[C@H](c4ccccc4)N3[C@@H]2c2ccccc2OCCO)cc1`: the composite z-score is -1.04 in assay [1]; 0.485 in assay [2]; -0.095 in assay [3]; 0.991 in [4]; 1.26 in [5]; 0.566 in [6]. For the same molecule, the composite z-score in [7] was 1.07; in [9] it was -0.515; in assay [10] it was -0.583; in assay [11] it was 1.54; in assay [15], 2.2; in [17] it was -0.321. For the same molecule, the composite z-score in assay [18] is 0.597; in assay [19], 1.04; in [20], 0.0458. For the same molecule, the z-score was 0.205 (inactive) in assay [8]; 1.79 (inactive) in assay [12]; 0.549 (inactive) in assay [13]; 0.705 (inactive) in assay [14]; 0.969 (inactive) in assay [16].

Consider `COC(=O)C(CC#Cc1ccc2c(c1)[C@]1(C(=O)N2)[C@H](c2ccccc2OCCO)N2[C@H](c3ccccc3)[C@H](c3ccccc3)OC(=O)[C@H]2[C@@H]1C(=O)N1CCc2cc(OC)c(OC)cc2C1)C(=O)OC`, for which the composite z-score is -0.152 in assay [1]; 0.179 in assay [2]; -0.0087 in [3]; 0.382 in assay [4]; 1.15 in [5]; 0.834 in assay [6]. The composite z-score in assay [7] is 1.3; in assay [9], 0.383; in assay [10], -0.374; in assay [11], 1.53; in assay [15] it was 3.01; in assay [17], -0.174. Besides, the composite z-score in assay [18] was determined as 1.08; in assay [19], 1.09; in assay [20], 0.0355. Further, the z-score in assay [8] is -1.14 (inactive); in assay [12] it was 2.1 (inactive); in assay [13], 1.13 (inactive); in [14] it was 4.27 (inactive); in assay [16] it was 0.463 (inactive).

For `CC(C)c1nc2cc(Br)ccc2c(=O)o1`, the composite z-score in assay [1] was -0.404; in [2], 0.109; in assay [3] it was 0.0013; in [4], 0.58; in assay [5] it was 1.39; in assay [6], 1.21. Further, the composite z-score in assay [7] was 0.565; in assay [9], 0.689; in assay [10], -0.146; in assay [11], -0.0152; in assay [15] it was 2.97; in [17], -0.0823. In addition, the composite z-score is 0.0534 in [18], 0.567 in assay [19] and -0.0535 in [20]. For the same molecule, the z-score was 0.604 (inactive) in assay [8]; -0.0363 (inactive) in [12]; 0.347 (inactive) in assay [13]; -0.26 (inactive) in [14]; 0.501 (inactive) in assay [16].

Take `COC(=O)[C@@]1(Cc2ccccc2)N=C(c2ccc(OCCCO)cc2)O[C@H]1c1ccccc1CN=[N+]=[N-]`: the composite z-score in assay [1] is 0.261; in assay [2], 0.0296; in assay [3], -0.0529; in assay [4], 0.0585; in assay [5] it was 0.33; in [6] it was 1.02. Moreover, the composite z-score is 0.666 in [7]; 0.226 in assay [9]; -0.41 in assay [10]; 1.55 in assay [11]; 2.27 in [15]; -0.0747 in [17]. The results for the composite z-score in assay [18], in assay [19] and in [20] were 1.05, 0.129 and 0.0267, respectively. The z-score in assay [8] is -2.6 (inactive); in assay [12], -0.605 (inactive); in assay [13], -0.129 (inactive); in assay [14], 29.9 (active); in [16], 1.62 (inactive).

(Values after PubChem BioAssay.)
